16 molecules from article PMC12864922, “TDP-43 directly inhibits mRNA accumulation in neurites through modulation of mRNA stability” can be followed below.

The labels stand for the following.
B1: ENSMUSG00000029636.77|Wasf3 (ssRNA)
RNA: GGGAGUUCUACAGUCCGACGAUCGCUUCGAUAUCCGCAUGCUAAAGAUCACUGGCUGUGUGUCUCAGUGAUGUCUUCCAACCAGUGGGUGAUACGUUUUCCUGUUUCUUCCCUUUGCAAAUUGAAUUCCAGGUAGAUAUGGUUGUAGAGGGGAAAGUUUAACAAAUCAGAAUGAAAUGUUUGUCUGUUUGCACACUGGGCCUGGUGGCCUCCAAGGAAAUGUGUACGAUCGUUUGCUUUCUCUAUCUUGGCGCUUGCAACCGAGAGCGGCCAUUUUUAUGAGGGGAGCCCUGUGGGUACUCAUCUCUUGCGGUCGCACUAGUGUGGAAUUCUCGGGUGUCAAGG
B2: ENSMUSG00000090935.714|Synj2bp (ssRNA)
RNA: GGGAGUUCUACAGUCCGACGAUCGCUUCGAUAUCCGCAUGCUAAGAGCUCUGCUCUCUGAGCAUCUGCCCCAGAUACAGAGGCAGAGUAUGAAGUGGAACAUUGUUUUAUUCCUAGGUGCUCAGGACAGACUGAUCAACCUCCAGUAACAUAUGUGGUUAGUAAGUGCUUCAGCUUGUGUAGCCAUUAAUAACCAAGUCAUAGGAUUGUGAAUCUAAAAUACUCCUGGGUAAAAUUUGUAUUAGAAUGGAAAAAAAAAUGAGGGUCAGAAAGGUGAGCUAACUUCAAGUUAGAUACUCCCCUCCUCUUGCGGUCGCACUAGUGUGGAAUUCUCGGGUGUCAAGG
B3: ENSMUSG00000061578.632|Ksr2|56:60;95:99 (ssRNA)
RNA: GGGAGUUCUACAGUCCGACGAUCGCUUCGAUAUCCGCAUGCUAUAGAGGGGACGGACAGCUCCCUGACCCUGGAUGGCCAGGAAUGGUGCUAGCUAGGCACACAGCCAAGCCCUUGAGGCUACUGUGAGUUAUGAGAACACACCAACCCUCAGCCCACAGACUGCAUAUGCCCCAGGACAGCUGUGAAGGUGACCCAAUACAAAAUCGUAAACUAACUUAAAACCAUUAAGGGUUUUUGUUUUGUUGUUGUUUGCUGGCUUUUUGUUUUUUGGGUUGGUUUUCUUUUUCUUUCUUUCUUUUUUCUCUUGCGGUCGCACUAGUGUGGAAUUCUCGGGUGUCAAGG
B4: ENSMUSG00000029636.427|Wasf3 (ssRNA)
RNA: GGGAGUUCUACAGUCCGACGAUCGCUUCGAUAUCCGCAUGCUAAGCUAGGUGGAUGGGUGGGUGGAUACAUGGAUGAGUGGAUGGGUGGAUUGGUGGGUGAGUGGAUAGGUGAAUGGAUGAUAGGUGGUGGAUGGUUGAGUGGGUGGAUUCAUGAUGGAUGGAUGGAUGGAUGGAUGGAUGGAUGGAUGGAUGAGUGGAUGGAUAAUAGGUUGAUGGGUGGAUAGGUAGAUGAGUGAAUAGAUAGAUAUAGAUCAGUGGGAGGAUUGGAAAGUAGGUGAAUGAAUGGAUGGCAGAUAGAUGGACUCUUGCGGUCGCACUAGUGUGGAAUUCUCGGGUGUCAAGG
B5: ENSMUSG00000029636.430|Wasf3 (ssRNA)
RNA: GGGAGUUCUACAGUCCGACGAUCGCUUCGAUAUCCGCAUGCUAGUGGAUACAUGGAUGAGUGGAUGGGUGGAUUGGUGGGUGAGUGGAUAGGUGAAUGGAUGAUAGGUGGUGGAUGGUUGAGUGGGUGGAUUCAUGAUGGAUGGAUGGAUGGAUGGAUGGAUGGAUGGAUGGAUGAGUGGAUGGAUAAUAGGUUGAUGGGUGGAUAGGUAGAUGAGUGAAUAGAUAGAUAUAGAUCAGUGGGAGGAUUGGAAAGUAGGUGAAUGAAUGGAUGGCAGAUAGAUGGAUCAAUUACAGAUGGAUGGCUCUUGCGGUCGCACUAGUGUGGAAUUCUCGGGUGUCAAGG
B6: ENSMUSG00000029636.428|Wasf3 (ssRNA)
RNA: GGGAGUUCUACAGUCCGACGAUCGCUUCGAUAUCCGCAUGCUAGUGGAUGGGUGGGUGGAUACAUGGAUGAGUGGAUGGGUGGAUUGGUGGGUGAGUGGAUAGGUGAAUGGAUGAUAGGUGGUGGAUGGUUGAGUGGGUGGAUUCAUGAUGGAUGGAUGGAUGGAUGGAUGGAUGGAUGGAUGGAUGAGUGGAUGGAUAAUAGGUUGAUGGGUGGAUAGGUAGAUGAGUGAAUAGAUAGAUAUAGAUCAGUGGGAGGAUUGGAAAGUAGGUGAAUGAAUGGAUGGCAGAUAGAUGGAUCAAUUCUCUUGCGGUCGCACUAGUGUGGAAUUCUCGGGUGUCAAGG
B7: ENSMUSG00000042529.153|Kcnj12 (ssRNA)
RNA: GGGAGUUCUACAGUCCGACGAUCGCUUCGAUAUCCGCAUGCUAAUAGGAAACACCAGAGUGGGUGCUUCUUAGAAAAGGACACUCAGGAAAUUAGUAUGGGGUCUGGGUCCCACAUCCCCAGGAAGUGGGUCAGCCCCACGUCCCCCGCUGGACUCACAGCUUGAGUUGUGCCUUAGAGACUCUGGUUGUCUGGCUUCCGUCAUUUCUGGUUUUCUCAGACUUGUUUAAUCUUUCCCUACUGCCCUAAGUCCACUCAUGAAGCUCCCCAGGCCCUUCUGAGAUUGCAGAGGCUGCUUGCUCAUCUCUUGCGGUCGCACUAGUGUGGAAUUCUCGGGUGUCAAGG
B8: ENSMUSG00000058297.9|Spock2 (ssRNA)
RNA: GGGAGUUCUACAGUCCGACGAUCGCUUCGAUAUCCGCAUGCUAGGAGGAGGAGGGUGAGGCGGGUGAGGCAGAUGAUGGAGGCUACAUCUGGUAGAUAGCCCUCGACGGCCUCGGCAGGCCAGGGUGCCGACGGCCAGAAAGACAGGCCAGAAGAGACCUGGACAACAGCAGGCAACUUAGCAAAUGGAUCCGGAAGUCAGUGCGGAGGACCCUGGCUCCAGUGGGGGAGGACUGGGGAGUGUGGCUUGUGUGUAUGUGUGAUAUGAGAUGUGUGUGUAUGAUGUGAGAUGUGAGUGUGUGAUCUCUUGCGGUCGCACUAGUGUGGAAUUCUCGGGUGUCAAGG
B9: ENSMUSG00000058297.1|Spock2 (ssRNA)
RNA: GGGAGUUCUACAGUCCGACGAUCGCUUCGAUAUCCGCAUGCUAGGAGGAUGAGGAAGAAAAGGAGACAGAAGAGGCAGGGGAGGAGGCCGAGGAGGAGGAGGGUGAGGCGGGUGAGGCAGAUGAUGGAGGCUACAUCUGGUAGAUAGCCCUCGACGGCCUCGGCAGGCCAGGGUGCCGACGGCCAGAAAGACAGGCCAGAAGAGACCUGGACAACAGCAGGCAACUUAGCAAAUGGAUCCGGAAGUCAGUGCGGAGGACCCUGGCUCCAGUGGGGGAGGACUGGGGAGUGUGGCUUGUGUGUACUCUUGCGGUCGCACUAGUGUGGAAUUCUCGGGUGUCAAGG
B10: ENSMUSG00000058297.9|Spock2|197:201;205:218;227:238;252:258 (ssRNA)
RNA: GGGAGUUCUACAGUCCGACGAUCGCUUCGAUAUCCGCAUGCUAGGAGGAGGAGGGUGAGGCGGGUGAGGCAGAUGAUGGAGGCUACAUCUGGUAGAUAGCCCUCGACGGCCUCGGCAGGCCAGGGUGCCGACGGCCAGAAAGACAGGCCAGAAGAGACCUGGACAACAGCAGGCAACUUAGCAAAUGGAUCCGGAAGUCAGUGCGGAGGACCCUGGCUCCAGUGGGGGAGGACUGGGGACACACGCUACACACAUACACACAUAUGAGAACACACACAUACAUGUGAGAUGUGACACACACAUCUCUUGCGGUCGCACUAGUGUGGAAUUCUCGGGUGUCAAGG
B11: ENSMUSG00000058297.8|Spock2 (ssRNA)
RNA: GGGAGUUCUACAGUCCGACGAUCGCUUCGAUAUCCGCAUGCUAGGCCGAGGAGGAGGAGGGUGAGGCGGGUGAGGCAGAUGAUGGAGGCUACAUCUGGUAGAUAGCCCUCGACGGCCUCGGCAGGCCAGGGUGCCGACGGCCAGAAAGACAGGCCAGAAGAGACCUGGACAACAGCAGGCAACUUAGCAAAUGGAUCCGGAAGUCAGUGCGGAGGACCCUGGCUCCAGUGGGGGAGGACUGGGGAGUGUGGCUUGUGUGUAUGUGUGAUAUGAGAUGUGUGUGUAUGAUGUGAGAUGUGAGUGCUCUUGCGGUCGCACUAGUGUGGAAUUCUCGGGUGUCAAGG
B12: ENSMUSG00000058297.10|Spock2 (ssRNA)
RNA: GGGAGUUCUACAGUCCGACGAUCGCUUCGAUAUCCGCAUGCUAGGAGGGUGAGGCGGGUGAGGCAGAUGAUGGAGGCUACAUCUGGUAGAUAGCCCUCGACGGCCUCGGCAGGCCAGGGUGCCGACGGCCAGAAAGACAGGCCAGAAGAGACCUGGACAACAGCAGGCAACUUAGCAAAUGGAUCCGGAAGUCAGUGCGGAGGACCCUGGCUCCAGUGGGGGAGGACUGGGGAGUGUGGCUUGUGUGUAUGUGUGAUAUGAGAUGUGUGUGUAUGAUGUGAGAUGUGAGUGUGUGAUGUGAGACUCUUGCGGUCGCACUAGUGUGGAAUUCUCGGGUGUCAAGG
B13: ENSMUSG00000058297.4|Spock2 (ssRNA)
RNA: GGGAGUUCUACAGUCCGACGAUCGCUUCGAUAUCCGCAUGCUAGGAGACAGAAGAGGCAGGGGAGGAGGCCGAGGAGGAGGAGGGUGAGGCGGGUGAGGCAGAUGAUGGAGGCUACAUCUGGUAGAUAGCCCUCGACGGCCUCGGCAGGCCAGGGUGCCGACGGCCAGAAAGACAGGCCAGAAGAGACCUGGACAACAGCAGGCAACUUAGCAAAUGGAUCCGGAAGUCAGUGCGGAGGACCCUGGCUCCAGUGGGGGAGGACUGGGGAGUGUGGCUUGUGUGUAUGUGUGAUAUGAGAUGUGCUCUUGCGGUCGCACUAGUGUGGAAUUCUCGGGUGUCAAGG
B14: ENSMUSG00000058297.8|Spock2|203:207;211:224;233:244 (ssRNA)
RNA: GGGAGUUCUACAGUCCGACGAUCGCUUCGAUAUCCGCAUGCUAGGCCGAGGAGGAGGAGGGUGAGGCGGGUGAGGCAGAUGAUGGAGGCUACAUCUGGUAGAUAGCCCUCGACGGCCUCGGCAGGCCAGGGUGCCGACGGCCAGAAAGACAGGCCAGAAGAGACCUGGACAACAGCAGGCAACUUAGCAAAUGGAUCCGGAAGUCAGUGCGGAGGACCCUGGCUCCAGUGGGGGAGGACUGGGGACACACGCUACACACAUACACACAUAUGAGAACACACACAUACAUGUGAGAUGUGAGUGCUCUUGCGGUCGCACUAGUGUGGAAUUCUCGGGUGUCAAGG
B15: ENSMUSG00000058297.7|Spock2 (ssRNA)
RNA: GGGAGUUCUACAGUCCGACGAUCGCUUCGAUAUCCGCAUGCUAGGAGGAGGCCGAGGAGGAGGAGGGUGAGGCGGGUGAGGCAGAUGAUGGAGGCUACAUCUGGUAGAUAGCCCUCGACGGCCUCGGCAGGCCAGGGUGCCGACGGCCAGAAAGACAGGCCAGAAGAGACCUGGACAACAGCAGGCAACUUAGCAAAUGGAUCCGGAAGUCAGUGCGGAGGACCCUGGCUCCAGUGGGGGAGGACUGGGGAGUGUGGCUUGUGUGUAUGUGUGAUAUGAGAUGUGUGUGUAUGAUGUGAGAUGCUCUUGCGGUCGCACUAGUGUGGAAUUCUCGGGUGUCAAGG
B16: ENSMUSG00000058297.6|Spock2 (ssRNA)
RNA: GGGAGUUCUACAGUCCGACGAUCGCUUCGAUAUCCGCAUGCUAGGCAGGGGAGGAGGCCGAGGAGGAGGAGGGUGAGGCGGGUGAGGCAGAUGAUGGAGGCUACAUCUGGUAGAUAGCCCUCGACGGCCUCGGCAGGCCAGGGUGCCGACGGCCAGAAAGACAGGCCAGAAGAGACCUGGACAACAGCAGGCAACUUAGCAAAUGGAUCCGGAAGUCAGUGCGGAGGACCCUGGCUCCAGUGGGGGAGGACUGGGGAGUGUGGCUUGUGUGUAUGUGUGAUAUGAGAUGUGUGUGUAUGAUGUCUCUUGCGGUCGCACUAGUGUGGAAUUCUCGGGUGUCAAGG

Whole data set: some 9,900 sequences, median “r (bound/input frequency ratio)” near 0.7, cut for the highest 2% near 6.5. What follows is part of a selection rich in the highest values, with near analogues and random picks from the rest.

Chain of TDP-43 (Q13148 whole entry): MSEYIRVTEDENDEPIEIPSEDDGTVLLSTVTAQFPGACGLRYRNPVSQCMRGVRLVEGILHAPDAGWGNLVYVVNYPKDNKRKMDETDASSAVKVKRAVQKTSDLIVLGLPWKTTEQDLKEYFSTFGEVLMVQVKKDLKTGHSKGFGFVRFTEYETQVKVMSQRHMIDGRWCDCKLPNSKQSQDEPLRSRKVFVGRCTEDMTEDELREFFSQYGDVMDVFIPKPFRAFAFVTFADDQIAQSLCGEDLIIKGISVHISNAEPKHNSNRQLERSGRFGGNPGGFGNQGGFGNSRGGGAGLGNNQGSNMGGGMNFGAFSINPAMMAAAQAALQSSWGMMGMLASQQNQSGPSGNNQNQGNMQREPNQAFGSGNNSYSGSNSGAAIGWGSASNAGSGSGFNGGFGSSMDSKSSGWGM

The assay concerns the target TDP-43 (Homo sapiens, UniProt Q13148 1-414). Briefly: RNA Bind-n-Seq with designed 260-mer pool; 25 mM Tris-HCl, 150 mM KCl, 3 mM MgCl2, BSA (printed 500 mg/mL), 20 units/mL SUPERase IN; pH not stated; 500 nM RNA pool, 1 h, 4 C; TDP-43 5, 50, 500 nM; high values mean tight binding. Conditions: protein: recombinant; tags: SBP (GST cleaved off with PreScission; pGEX-GST-SBP). The procedure, abridged:
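In 25 mM Tris-HCl, 150 mM KCl, 3 mM MgCl2, BSA and SUPERase IN, 500 nM of an in vitro-transcribed 260-nt 3′ UTR oligo pool was incubated for 1 h at 4 °C with SBP-tagged TDP-43 (5, 50 or 500 nM) captured on streptavidin beads. RNA remaining after washes was biotin-eluted, reverse transcribed, PCR-amplified and sequenced. Binding, R, is the bound-sample abundance of each oligo, normalized to mapped reads, divided by its abundance in input. Each duplicate used a separate, independent protein batch.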
Turning to B1, the binding signal was 4.99 R (bound/input frequency ratio).

Take B2: the binding signal is 1.22 R (bound/input frequency ratio).

As to B3, the binding signal was 0.54 R (bound/input frequency ratio).

As to B4, the binding signal is 4.15 R (bound/input frequency ratio).

For the molecule B5, the binding signal is 4.31 R (bound/input frequency ratio).

For B6, the binding signal is 8.28 R (bound/input frequency ratio).

Consider B7, for which the binding signal is 0.587 R (bound/input frequency ratio).

For the molecule B8, the binding signal was 5.99 R (bound/input frequency ratio).

As to B9, the binding signal is 3.54 R (bound/input frequency ratio).

As for B10, the binding signal is 2.81 R (bound/input frequency ratio).

For the molecule B11, the binding signal was 6.51 R (bound/input frequency ratio).

Take B12: the binding signal was 6.91 R (bound/input frequency ratio).

On to B13, for which the binding signal is 6.81 R (bound/input frequency ratio).

For the molecule B14, the binding signal is 2.32 R (bound/input frequency ratio).

For the molecule B15, the binding signal was 5.88 R (bound/input frequency ratio).

For B16, the binding signal is 4.92 R (bound/input frequency ratio).
